According to PubChem BioAssay AID1494157 (National Center for Advancing Translational Sciences (NCATS), 2020):
Records with an inconclusive call do not appear. Activity calls are given as the source filed them. The call rests on the fitted dose curve.

Experiment: Confirmatory qHTS for inhibitors of MERS-S pseudo-typed particle cell entry
Details: MERS-S pseudotyped particle entry, luciferase reporter; series mostly up to 57.1 µM
For `CC(C)(C)c1ccc(C(=O)CCCN2CCC(OC(c3ccccc3)c3ccccc3)CC2)cc1`, the Potency was 3.41 µM (active).
With `CC(=O)Oc1ccccc1C(=O)Nc1ncc([N+](=O)[O-])s1` the Potency was 10.8 µM (active).
For `C[C@H]1[C@H](OC(=O)CCC(=O)O)O[C@@H]2O[C@@]3(C)CC[C@H]4[C@H](C)CC[C@@H]1[C@@]24OO3`, the Potency was 0.857 µM (active).
With `CC(C)C[C@H](NC(=O)[C@H](CCc1ccccc1)NC(=O)CN1CCOCC1)C(=O)N[C@@H](Cc1ccccc1)C(=O)N[C@@H](CC(C)C)C(=O)[C@@]1(C)CO1` the Potency was 0.192 µM (active).
For `O=C(Nc1ccc(Cl)cc1)Nc1ccc(Cl)c(C(F)(F)F)c1`, the Potency was 10.8 µM (active).
For `N=C(N)c1ccc(OCCCCCOc2ccc(C(=N)N)cc2)cc1`, the Potency was 12.1 µM (active).
For `CCN(CC)Cc1cc(Nc2ccnc3cc(Cl)ccc23)ccc1O`, the Potency was 9.61 µM (active).
In the case of `CN(C)CCC=C1c2ccccc2C(C)(C)c2ccccc21`, the Potency was 15.2 µM (active).
For `CN(C)[C@@H](CCOc1cccc2ccccc12)c1ccccc1`, the Potency was 12.1 µM (active).
With `CN1CC[C@H](CN2c3ccccc3Sc3ccccc32)C1` the Potency was 15.2 µM (active).
With `CC(C)(C)C(=O)OCOP(=O)(COCCn1cnc2c(N)ncnc21)OCOC(=O)C(C)(C)C` the Potency was 0.0304 µM (active).
For `CC(C)C(=O)Oc1ccc(CO)cc1[C@H](CCN(C(C)C)C(C)C)c1ccccc1`, the Potency was 19.2 µM (active).
In the case of `c1ccc2c(c1)Sc1ccccc1N2CC1CN2CCC1CC2` (centres undefined), the Potency was 12.1 µM (active).
With `CCCCCCCCCCCC[n+]1ccc2ccccc2c1` the Potency was 1.36 µM (active).
In the case of `Nc1nc(Cl)nc2c1ncn2C1CC(O)C(CO)O1` (centres undefined), the Potency was 12.1 µM (active).
With `O=C1CCc2ccc(OCCCCN3CCN(c4cccc(Cl)c4Cl)CC3)cc2N1` the Potency was 12.1 µM (active).
For `CNC(=O)c1cc(Oc2ccc(NC(=O)Nc3ccc(Cl)c(C(F)(F)F)c3)c(F)c2)ccn1`, the Potency was 15.2 µM (active).
With `COc1cccc2c1C(=O)c1c(O)c3c(c(O)c1C2=O)C[C@@](O)(C(=O)CO)C[C@@H]3O[C@H]1C[C@H](N)[C@@H](O)[C@H](C)O1` the Potency was 3.83 µM (active).
For `C=C(C)[C@H]1Cc2c(ccc3c2O[C@@H]2COc4cc(OC)c(OC)cc4[C@@H]2C3=O)O1`, the Potency was 0.0136 µM (active).
In the case of `NCCNc1ccc(NCCN)c2c1C(=O)c1ccncc1C2=O`, the Potency was 19.2 µM (active).
For `CN(C)CC/C=C1\c2ccccc2Sc2ccc(Cl)cc21`, the Potency was 8.57 µM (active).
For `CCCCCCOC(=O)NC(=N)c1ccc(NCc2nc3cc(C(=O)N(CCC(=O)OCC)c4ccccn4)ccc3n2C)cc1`, the Potency was 19.2 µM (active).
With `Cc1nnc(C(=O)NC(C)(C)c2nc(C(=O)NCc3ccc(F)cc3)c(O)c(=O)n2C)o1` the Potency was 0.0043 µM (active).
In the case of `CN1CCCCC1CCN1c2ccccc2Sc2ccc(S(C)=O)cc21` (centres undefined), the Potency was 17.1 µM (active).
In the case of `COc1ccc2cc3[n+](cc2c1OC)CCc1cc2c(cc1-3)OCO2`, the Potency was 9.61 µM (active).
In the case of `Cc1c(N)nc(C(CC(N)=O)NCC(N)C(N)=O)nc1C(=O)NC(C(=O)NC(C)C(O)C(C)C(=O)NC(C(=O)NCCc1nc(-c2nc(C(=O)NCCCN[C@@H](C)c3ccccc3)cs2)cs1)C(C)O)C(O[C@@H]1O[C@@H](CO)[C@@H](O)[C@H](O)[C@@H]1O[C@H]1O[C@H](CO)[C@@H](O)[C@H](OC(N)=O)[C@@H]1O)c1cnc[nH]1` (some centres undefined), the Potency was “inactive”.
With `CC(CN(C)C)CN1c2ccccc2CCc2ccccc21` (centres undefined) the Potency was 17.1 µM (active).
In the case of `COc1cccc2c1C(=O)c1c(O)c3c(c(O)c1C2=O)C[C@@](O)(C(=O)CO)CC3OC1CC(N2CCOC(OC)C2)C(O)C(C)O1` (some centres undefined), the Potency was 0.215 µM (active).
With `O=c1ccc2ccccc2o1` the Potency was “inactive”.
